# Measured values as given in PubChem BioAssay (NCATS).
# Inconclusive results are not listed. Where a call stands in place of a potency, no number is given. Activity calls are given as the source filed them. Unless noted, calls come from the whole dose curve; as a rule, active = well fitted curve in the direction sought with a large enough effect; inconclusive = small, poorly fitted or top-dose-only effect, or another doubt; inactive = no such curve, though single readings can be large; an effect the other way counts as inactive or inconclusive.
# Tests used:
# [1] = Cell Viability - LYMP2-026 (AID 989);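 note: cells exposed to compound for 24 h at 37 °C; nearly all actives have a fitted effect of over 50% in size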
# How it was run: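 Cells are seeded at 2500 per well and held 5 hr at 37 C. Compounds are added in concentration series for 24 hr, then CellTiter-Glo reagent is applied and luminescence read.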
# [2] = Cell Viability - LYMP1-002 - Assay at 24 hr (AID 993)
# How it was run: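 Acute toxicity is measured as concentration-dependent loss of cellular ATP in a human lymphoblastoid line (Coriell LYMP1-002) after 24 h treatment in complete medium. ATP is quantified by luciferase luminescence and AC50 derived by Hill modelling.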
# [3] = Cell Viability - LYMP1-002 - Assay at 40 hr (AID 994); note: nearly all actives have a fitted effect of over 60% in size
# How it was run: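 Cells are plated at 2500 per well and rested 5 hr at 37 C. Compounds are added and incubated 40 hr at 37 C. CellTiter-Glo reagent is added for 30 min at room temperature before luminescence is read.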
# [4] = target: DNA dC->dU-editing enzyme APOBEC-3G (Homo sapiens) (UniProt Q9HC16); assay: qHTS for inhibitors of Vif-A3G interactions: Validation (AID 588379)
# DNA dC->dU-editing enzyme APOBEC-3G (Homo sapiens), sequence (Q9HC16 whole entry, looked up): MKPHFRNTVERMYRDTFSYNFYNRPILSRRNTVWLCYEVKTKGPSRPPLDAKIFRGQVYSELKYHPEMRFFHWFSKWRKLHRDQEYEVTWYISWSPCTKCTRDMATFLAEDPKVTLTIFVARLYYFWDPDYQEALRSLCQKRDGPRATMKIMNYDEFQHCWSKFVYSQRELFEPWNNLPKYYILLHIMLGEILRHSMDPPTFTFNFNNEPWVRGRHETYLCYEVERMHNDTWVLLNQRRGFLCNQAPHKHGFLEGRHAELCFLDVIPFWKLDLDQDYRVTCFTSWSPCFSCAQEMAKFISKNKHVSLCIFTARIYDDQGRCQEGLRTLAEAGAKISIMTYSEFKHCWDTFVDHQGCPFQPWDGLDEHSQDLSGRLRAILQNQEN
# How it was run: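 Yellow fluorescence (Ex 488, Em 500-530) of Vif-coexpressing HeLa A3G-eYFP cells, scanned by Acumen cytometer, reports blocked A3G degradation. Cells plated at 700/well overnight at 37 deg C before compound addition, then a further overnight compound incubation at 37 deg C.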
# [5] = target: Bile acid receptor (Homo sapiens) (UniProt Q96RI1); assay: qHTS assay for small molecule antagonists of farnesoid X receptor signaling (AID 588526; calls by dose curve)
# Bile acid receptor (Homo sapiens), sequence (Q96RI1 whole entry, looked up): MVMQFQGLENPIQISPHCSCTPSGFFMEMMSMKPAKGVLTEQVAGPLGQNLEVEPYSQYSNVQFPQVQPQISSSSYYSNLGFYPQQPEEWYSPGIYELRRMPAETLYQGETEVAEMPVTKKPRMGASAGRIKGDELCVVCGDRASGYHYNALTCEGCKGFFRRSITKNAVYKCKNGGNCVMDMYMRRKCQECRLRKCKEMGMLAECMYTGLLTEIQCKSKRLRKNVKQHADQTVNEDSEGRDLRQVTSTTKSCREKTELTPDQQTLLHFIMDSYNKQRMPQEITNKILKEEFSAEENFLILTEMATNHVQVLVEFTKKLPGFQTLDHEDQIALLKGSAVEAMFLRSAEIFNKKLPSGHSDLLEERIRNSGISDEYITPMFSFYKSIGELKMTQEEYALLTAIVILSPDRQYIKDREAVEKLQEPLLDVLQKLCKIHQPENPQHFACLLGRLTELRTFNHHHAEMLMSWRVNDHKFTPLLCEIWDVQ
# How it was run: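 Antagonist mode: titrated compounds tested against chenodeoxycholic acid stimulation (normalized to 50 uM CDCA and DMSO) in GeneBLAzer HEK293T cells for 16 h. Beta-lactamase read by CCF4 fluorescence; IC50 from Hill fits.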
# [6] = target: Glucocorticoid receptor (Homo sapiens) (UniProt P04150); assay: qHTS assay for small molecule agonists of glucocorticoid receptor signaling (AID 588532; active = well fitted curve in the direction sought with a large enough effect in the signal ratio, with a control signal flat; the % refers to the signal ratio); conditions: HeLa MMTV-bla, beta-lactamase ratio, agonist, 18 h; stronger effect = higher value; percent of dexamethasone control, DMSO zero
# Glucocorticoid receptor (Homo sapiens), sequence (P04150 whole entry, looked up): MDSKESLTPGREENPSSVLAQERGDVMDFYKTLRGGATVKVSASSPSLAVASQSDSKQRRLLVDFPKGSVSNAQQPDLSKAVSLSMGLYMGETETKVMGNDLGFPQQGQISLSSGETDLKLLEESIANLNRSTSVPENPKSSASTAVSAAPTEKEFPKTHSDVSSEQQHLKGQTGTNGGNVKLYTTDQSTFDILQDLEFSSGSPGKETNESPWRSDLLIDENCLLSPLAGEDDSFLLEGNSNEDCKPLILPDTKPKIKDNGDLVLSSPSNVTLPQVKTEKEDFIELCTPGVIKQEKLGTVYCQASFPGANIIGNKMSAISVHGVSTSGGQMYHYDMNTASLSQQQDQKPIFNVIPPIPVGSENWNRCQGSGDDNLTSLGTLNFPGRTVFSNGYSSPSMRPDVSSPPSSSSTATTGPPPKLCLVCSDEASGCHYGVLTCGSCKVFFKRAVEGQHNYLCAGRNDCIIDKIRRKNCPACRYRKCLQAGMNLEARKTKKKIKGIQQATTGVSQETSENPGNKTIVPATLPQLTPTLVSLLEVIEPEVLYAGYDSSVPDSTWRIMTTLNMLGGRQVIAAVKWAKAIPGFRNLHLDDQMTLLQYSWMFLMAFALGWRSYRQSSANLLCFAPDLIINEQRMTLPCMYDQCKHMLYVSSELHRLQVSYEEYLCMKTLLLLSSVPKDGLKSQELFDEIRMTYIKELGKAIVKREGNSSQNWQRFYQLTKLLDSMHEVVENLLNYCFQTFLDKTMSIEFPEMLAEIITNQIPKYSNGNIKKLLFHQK
# How it was run: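 Cells were plated and rested 3-5 h at 37 C, compounds were added in titration and incubated 18 h, then CCF4 substrate was loaded for 2 h at RT before reading blue/green fluorescence. EC50 came from Hill-equation fitting.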
# [7] = target: Glucocorticoid receptor (Homo sapiens) (UniProt P04150); assay: qHTS assay for small molecule antagonists of glucocorticoid receptor signaling (AID 588533; active = well fitted inhibition curve with a large enough effect in the signal ratio, with a control signal flat, not every such curve was filed as active; the % refers to the signal ratio;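 note: cells stimulated with 2 nM dexamethasone as agonist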)
# How it was run: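 Antagonist-mode qHTS: compound titrations added to GRE-bla HeLa cells, then dexamethasone 2 nM final; 18 h, 37 C. CCF4 FRET fluorescence normalized to dexamethasone and DMSO; IC50 from Hill fit.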
# [8] = qHTS assay for small molecule antagonists of peroxisome proliferator-activated receptor delta signaling (AID 588535; active = well fitted inhibition curve with a large enough effect in the signal ratio, with a control signal flat, not every such curve was filed as active; the % refers to the signal ratio;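 for max response: cells co-treated with a PPAR-delta agonist as stimulator during compound exposure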); conditions: HEK293T PPARd-UAS-bla, beta-lactamase FRET ratio, 18 h; 460 nm channel
# How it was run: (§1)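 Fluorescence from CCF4-loaded GeneBLAzer PPAR-delta-UAS-bla HEK293T cells (2 hrs RT loading) quantified reporter inhibition after an 18 hr, 37 C compound exposure across a titration.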
# [9] = target: Peroxisome proliferator-activated receptor delta (Homo sapiens) (UniProt Q03181); assay: as above
# Peroxisome proliferator-activated receptor delta (Homo sapiens), sequence (Q03181 whole entry, looked up): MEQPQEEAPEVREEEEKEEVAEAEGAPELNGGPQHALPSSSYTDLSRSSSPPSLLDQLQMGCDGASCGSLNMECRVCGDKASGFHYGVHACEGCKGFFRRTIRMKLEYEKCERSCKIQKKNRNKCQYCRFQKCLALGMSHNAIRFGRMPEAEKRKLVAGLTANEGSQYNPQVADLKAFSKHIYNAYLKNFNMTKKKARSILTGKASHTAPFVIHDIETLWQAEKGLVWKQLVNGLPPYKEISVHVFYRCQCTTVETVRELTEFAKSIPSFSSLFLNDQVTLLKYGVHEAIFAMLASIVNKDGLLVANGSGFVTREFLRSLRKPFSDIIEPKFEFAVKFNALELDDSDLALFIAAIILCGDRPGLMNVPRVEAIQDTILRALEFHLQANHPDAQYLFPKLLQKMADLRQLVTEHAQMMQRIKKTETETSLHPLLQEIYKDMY
# How it was run: as §1
# [10] = target: Peroxisome proliferator-activated receptor gamma (Homo sapiens) (UniProt P37231); assay: qHTS assay for small molecule antagonists of peroxisome proliferator-activated receptor gamma signaling (AID 588537; active = well fitted inhibition curve with a large enough effect in the signal ratio, with a control signal flat, not every such curve was filed as active; the % refers to the signal ratio;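 note: reporter cells co-stimulated with 50 nM rosiglitazone agonist during compound treatment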)
# Peroxisome proliferator-activated receptor gamma (Homo sapiens), sequence (P37231 whole entry, looked up): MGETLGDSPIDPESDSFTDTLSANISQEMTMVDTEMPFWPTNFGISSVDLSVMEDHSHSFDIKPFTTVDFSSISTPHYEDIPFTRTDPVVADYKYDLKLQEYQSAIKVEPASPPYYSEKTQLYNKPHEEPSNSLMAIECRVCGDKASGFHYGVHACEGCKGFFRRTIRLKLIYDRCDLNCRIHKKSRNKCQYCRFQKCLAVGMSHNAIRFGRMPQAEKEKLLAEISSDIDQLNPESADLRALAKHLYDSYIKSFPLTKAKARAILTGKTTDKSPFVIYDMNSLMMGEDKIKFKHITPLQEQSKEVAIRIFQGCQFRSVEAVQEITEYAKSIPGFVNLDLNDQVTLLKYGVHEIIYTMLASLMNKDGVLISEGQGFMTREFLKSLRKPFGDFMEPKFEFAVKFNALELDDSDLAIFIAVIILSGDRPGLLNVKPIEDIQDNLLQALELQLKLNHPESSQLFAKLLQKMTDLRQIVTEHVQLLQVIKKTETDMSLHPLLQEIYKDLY
# How it was run: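 Fluorescence at 460 and 530 nm (405 nm excitation) reported beta-lactamase cleavage of CCF4 after 2 h room-temperature loading. HEK293 reporter cells in 1% charcoal/dextran-treated FBS had received compound and rosiglitazone for 16 h.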
# [11] = qHTS assay for small molecule activators of the p53 signaling pathway (AID 651743; active = well fitted activation curve with a large enough effect in the signal ratio, not every such curve was filed as active; the % refers to the signal ratio; note: series mostly up to about 92 µM); conditions: HCT-116 p53RE-bla, beta-lactamase FRET ratio, 16 h; stronger effect = higher value
# How it was run: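 Following 16 hours of compound exposure at 37 C, HCT-116 cells bearing the p53RE-bla reporter were loaded with LiveBLAzer B/G FRET substrate for 2 hours at room temperature and fluorescence intensity was recorded.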
# [12] = target: Pyruvate kinase PKM (Homo sapiens) (UniProt P14618); assay: qHTS Assay for Inhibitors of Human Muscle Pyruvate Kinase (AID 958)
# Pyruvate kinase PKM (Homo sapiens), sequence (P14618 whole entry, looked up): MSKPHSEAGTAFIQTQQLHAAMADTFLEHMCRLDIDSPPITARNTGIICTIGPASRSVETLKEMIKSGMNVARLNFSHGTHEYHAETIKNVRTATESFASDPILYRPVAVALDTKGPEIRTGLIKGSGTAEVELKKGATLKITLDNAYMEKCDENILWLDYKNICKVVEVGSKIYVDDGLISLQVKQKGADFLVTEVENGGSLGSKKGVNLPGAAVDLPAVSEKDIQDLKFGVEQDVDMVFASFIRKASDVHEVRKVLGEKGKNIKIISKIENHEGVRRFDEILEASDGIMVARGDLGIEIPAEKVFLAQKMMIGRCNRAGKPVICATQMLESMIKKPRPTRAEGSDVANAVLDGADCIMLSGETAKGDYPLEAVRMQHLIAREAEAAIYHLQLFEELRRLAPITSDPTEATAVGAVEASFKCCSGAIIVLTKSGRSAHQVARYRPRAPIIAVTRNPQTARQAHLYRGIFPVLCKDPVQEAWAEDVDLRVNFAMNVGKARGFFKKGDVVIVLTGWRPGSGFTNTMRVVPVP
# How it was run: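 PKM2, human, >95% pure, 0.1 nM; PEP 0.5 mM (Km), ADP 0.1 mM; 50 mM imidazole pH 7.2, 50 mM KCl, 0.01% Tween 20, 0.05% BSA; 1 h RT; luciferase luminescence readout.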
# [13] = target: Tyrosyl-DNA phosphodiesterase 1 (Homo sapiens) (UniProt Q9NUW8); assay: Confirmation Assay for Inhibitors of Tyrosyl-DNA Phosphodiesterase (TDP1) (AID 489007); conditions: recombinant human TDP1 enzymatic activity, dose-response; note: potency is the fitted concentration of half-maximal effect; nearly all actives have a fitted effect of over 40% in size
# Tyrosyl-DNA phosphodiesterase 1 (Homo sapiens), sequence (Q9NUW8 whole entry, looked up): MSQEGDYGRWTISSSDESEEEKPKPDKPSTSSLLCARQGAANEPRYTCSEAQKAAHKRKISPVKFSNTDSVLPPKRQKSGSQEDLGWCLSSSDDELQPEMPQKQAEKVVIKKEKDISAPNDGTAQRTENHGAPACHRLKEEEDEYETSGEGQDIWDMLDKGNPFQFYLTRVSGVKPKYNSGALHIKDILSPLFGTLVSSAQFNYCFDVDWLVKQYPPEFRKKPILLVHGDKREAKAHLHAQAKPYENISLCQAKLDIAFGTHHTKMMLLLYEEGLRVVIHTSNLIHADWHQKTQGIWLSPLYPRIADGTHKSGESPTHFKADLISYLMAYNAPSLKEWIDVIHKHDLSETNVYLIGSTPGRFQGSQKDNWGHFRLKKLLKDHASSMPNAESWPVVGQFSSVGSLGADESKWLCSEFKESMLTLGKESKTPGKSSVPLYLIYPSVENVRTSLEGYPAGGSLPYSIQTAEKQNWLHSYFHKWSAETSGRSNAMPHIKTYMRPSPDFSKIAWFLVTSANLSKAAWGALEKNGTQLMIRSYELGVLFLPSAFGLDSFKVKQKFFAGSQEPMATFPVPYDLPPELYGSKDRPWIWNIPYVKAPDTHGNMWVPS
# How it was run: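 Compounds are preincubated 15 min at room temperature with 1 nM recombinant human Tdp1. The reaction starts on adding 15 nM FITC-phosphotyrosine DNA substrate, runs 5 min, and is detected by AlphaScreen beads after 10 min.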
# [14] = qHTS Assay for Identification of Small Molecule Antagonists for Thrombopoietin (TPO) Signaling Pathway (AID 918); conditions: TPO-dependent cell signaling reporter, antagonist mode; note: potency is the fitted concentration of half-maximal effect; nearly all actives have a fitted effect of over 60% in size
# How it was run: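 Inhibitors of TPO signaling are sought by stimulating IL-3-starved murine Ba/F3 cells (human TPO receptor, Glycoprotein IIb-driven luciferase) with TPO at its EC50 of 26 pM alongside compound. After 24 hrs at 37 C, reporter luminescence is measured.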
smiles,measurement,setting,value
Cc1occc(=O)c1O,outcome,[1],inactive
same,outcome,[2],inactive
same,outcome,[3],inactive
CC1=CC(=O)CC(C)(C)C1(O)/C=C/C(C)=C\C(=O)O (centres undefined),outcome,[1],inactive
same,outcome,[2],inactive
same,outcome,[3],inactive
same,outcome,[4],inactive
same,outcome,[5],inactive
same,activation,[6],1.52% (inactive)
same,outcome,[7],inactive
same,max response,[8],3.87%
same,outcome,[9],inactive
same,outcome,[10],inactive
same,activation,[11],-1.58% (inactive)
CO/N=C(\C(=O)N[C@@H]1C(=O)N2C(C(=O)O)=C(COC(C)=O)CS[C@@H]12)c1csc(N)n1,outcome,[12],inactive
NC(=O)c1cc[n+](CC2=C(C(=O)O)N3C(=O)[C@@H](NC(=O)[C@H](c4ccccc4)S(=O)(=O)[O-])[C@@H]3SC2)cc1,Potency,[13],12.6 µM (active)
CN1CCc2cccc3c2[C@@H]1Cc1ccc(O)c(O)c1-3,Potency,[14],12.6 µM (active)
same,outcome,[12],inactive
same,outcome,[4],inactive
